# Laboratory results published in PubChem BioAssay (NCATS).
# Values joined by “and” are separate entries in the source; they are usually repeats but may differ in a detail not shown here. Equal values may be shown once. Active and inactive are the calls of the source. Entries that show only a call come without a potency. Unless noted, the call rests on the fitted dose curve; in most records, active means well fitted curve in the direction sought with a large enough effect; inconclusive means small, poorly fitted or top-dose-only effect, or another doubt; inactive means no such curve, though single readings can be large; an effect the other way counts as inactive or inconclusive. Numbered stars: 1 amine (or outer) side, 2 acyl side, 3 side chain; on linkers, the order of the positions; unused ones are H or OH. Bridge positions count the residues as written; N and C are the ends. Square brackets hold non-standard residues; d marks the D form. Peptide text beside a SMILES is read from it. I, II: the chains in the order shown. Actinocin(9to1) = Cc1c2oc3c(C)ccc(C(=O)[*:1])c3nc-2c(C(=O)[*:2])c(N)c1=O; NMeV = CN[C@H](C(=O)O)C(C)C; Sar = CNCC(=O)O
# Assays:
# [1] = target: ATP-dependent 6-phosphofructokinase (Trypanosoma brucei brucei) (UniProt O15648); assay: qHTS Assay to Find Inhibitors of T. brucei phosphofructokinase: hit validation (AID 492961);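 further: luminescence reports ADP formed as PFK phosphorylates fructose-6-phosphate with ATP; series mostly up to about 51 µM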
# How it was run: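 Inhibition of parasite PFK is measured as reduced ADP formation, quantified via luciferase after ATP depletion. Assay used 0.1 mM ATP, 0.5 mM F6P, 1.25 nM enzyme, 45 min incubation.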
# [2] = target: Ubiquitin carboxyl-terminal hydrolase 1 (Homo sapiens) (UniProt O94782); assay: Inhibitors of USP1/UAF1: Pilot qHTS (AID 504865); further: nearly all actives have a fitted effect of over 35% in size; further: potency means the concentration at half of the fitted maximal effect
# How it was run: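 Deubiquitinase activity followed as kinetic rhodamine fluorescence release from 150 nM Ub-Rho. 1 nM USP1/UAF1 with compound, after 15 min room-temperature preincubation, in HEPES pH 7.8 buffer containing TCEP, EDTA, BSA and Tween-20.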
# [3] = target: Estrogen receptor (Homo sapiens) (UniProt P03372); assay: qHTS assay for small molecule antagonists of estrogen receptor alpha signaling (AID 588513; active means well fitted curve in the direction sought with a large enough effect in the signal ratio, with a control signal flat, not every such curve was filed as active; inconclusive means small, poorly fitted or top-dose-only effect, or effect the other way, or a change in a side signal; inactive means no such curve, though single readings can be large or run the other way; the % refers to the signal ratio; further: potency means the concentration at half of the fitted maximal effect)
# How it was run: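 Antagonist mode: inhibition of 0.5 nM 17-beta-estradiol-driven beta-lactamase reporter in HEK 293 ER-alpha-UAS-bla cells, 18 h at 37C, CCF4 readout after 2 h at RT. Normalised to estradiol and DMSO; titration fitted to Hill.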
# [4] = target: Estrogen receptor (Homo sapiens) (UniProt P03372); assay: qHTS assay for small molecule agonists of estrogen receptor alpha signaling (AID 588514; calls by dose curve; further: nearly all actives have a fitted effect of over 70% in size)
# How it was run: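 Cells were plated at 5000/well, incubated 4 hrs at 37 C, dosed with compound titration series, incubated 18 hrs at 37 C, loaded with CCF4 dye for 2 hrs at RT, then fluorescence was read.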
# [5] = target: Thyrotropin-releasing hormone receptor (Homo sapiens) (UniProt P34981); assay: qHTS for Small Molecule Agonists and Allosteric Enhancers of Human TRH Receptor: Validation Screen for Agonists (AID 493127;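 active means calcium activation more than 3 SD above the typical response in the agonist read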;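 further: intracellular calcium rise by fluo-8 fluorescence before TRH EC20 addition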); details: TRH receptor agonist cell assay; at 2 µM; hits give high values
# How it was run: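 Cells 2000/well, 10% FCS, 18 h 33.5C/5% CO2 → fluo-8 Ca dye, RT 30 min–1.5 h → FDSS baseline 10 × 1 s → compound added → 230 cycles (1 s/cycle) agonist mode. TRH controls.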
# [6] = Validation screen for small molecules that induce DNA re-replication in SW480 colon adenocarcinoma cells (AID 504364)
# How it was run: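 250 cells/well; compound pinned in; 48 hr, 37 C, 5% CO2; Hoechst added, 40 min; nuclear fluorescence imaged, 405 ex / 500-530 em; re-replication scored as increase in high-intensity nuclei.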
# [7] = target: Androgen receptor (Homo sapiens) (UniProt P10275); assay: qHTS assay for small molecule agonists of androgen receptor signaling (AID 588515; active means well fitted curve in the direction sought with a large enough effect in the signal ratio, with a control signal flat; inconclusive means small, poorly fitted or top-dose-only effect, or effect the other way, or a change in a side signal; inactive means no such curve, though single readings can be large or run the other way; the % refers to the signal ratio); details: AR-UAS-bla HEK293, beta-lactamase ratio, agonist 16 h; hits give high values
# How it was run: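 EC50 and efficacy came from Hill fits of titrations (up to 92 uM) normalized to 30 nM R1881 as 100% and DMSO as 0%. Compound exposure was 16 h at 37 C on AR-UAS-bla HEK293 cells, with a 405/460/530 nm CCF4 fluorescence read.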
# [8] = target: Androgen receptor (Homo sapiens) (UniProt P10275); assay: qHTS assay for small molecule antagonists of androgen receptor signaling (AID 588516; active means well fitted curve in the direction sought with a large enough effect in the signal ratio, with a control signal flat, not every such curve was filed as active; inconclusive means small, poorly fitted or top-dose-only effect, or effect the other way, or a change in a side signal; inactive means no such curve, though single readings can be large or run the other way; the % refers to the signal ratio)
# How it was run: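 Antagonist mode: inhibition of R1881-stimulated (10 nM final) bla reporter in GeneBLAzer AR HEK 293 cells, 16 h at 37C, compounds titrated. IC50 and efficacy from Hill-equation fits of 405/460–530 nm FRET ratios.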
# Chain of Ubiquitin carboxyl-terminal hydrolase 1 (Homo sapiens) (O94782 whole entry, looked up): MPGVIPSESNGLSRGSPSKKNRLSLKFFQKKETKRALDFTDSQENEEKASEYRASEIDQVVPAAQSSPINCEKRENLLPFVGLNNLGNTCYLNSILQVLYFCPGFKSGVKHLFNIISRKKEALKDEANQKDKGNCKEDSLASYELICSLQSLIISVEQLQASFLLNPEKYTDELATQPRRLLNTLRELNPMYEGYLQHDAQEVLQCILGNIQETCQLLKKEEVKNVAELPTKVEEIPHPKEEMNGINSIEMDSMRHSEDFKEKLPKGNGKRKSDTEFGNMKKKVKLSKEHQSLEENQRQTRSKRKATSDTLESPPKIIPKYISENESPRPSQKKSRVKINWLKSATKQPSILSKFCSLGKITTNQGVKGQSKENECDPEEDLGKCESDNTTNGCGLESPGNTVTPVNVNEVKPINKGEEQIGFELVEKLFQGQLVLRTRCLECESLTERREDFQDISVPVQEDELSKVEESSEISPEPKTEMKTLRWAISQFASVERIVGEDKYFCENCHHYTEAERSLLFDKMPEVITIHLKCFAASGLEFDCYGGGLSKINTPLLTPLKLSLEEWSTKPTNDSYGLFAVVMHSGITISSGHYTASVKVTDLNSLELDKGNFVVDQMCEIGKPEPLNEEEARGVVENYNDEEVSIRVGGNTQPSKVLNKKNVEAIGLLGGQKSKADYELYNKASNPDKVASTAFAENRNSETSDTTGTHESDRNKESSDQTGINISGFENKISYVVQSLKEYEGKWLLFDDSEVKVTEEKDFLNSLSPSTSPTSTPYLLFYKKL
# Chain of ATP-dependent 6-phosphofructokinase (Trypanosoma brucei brucei) (O15648 whole entry, looked up): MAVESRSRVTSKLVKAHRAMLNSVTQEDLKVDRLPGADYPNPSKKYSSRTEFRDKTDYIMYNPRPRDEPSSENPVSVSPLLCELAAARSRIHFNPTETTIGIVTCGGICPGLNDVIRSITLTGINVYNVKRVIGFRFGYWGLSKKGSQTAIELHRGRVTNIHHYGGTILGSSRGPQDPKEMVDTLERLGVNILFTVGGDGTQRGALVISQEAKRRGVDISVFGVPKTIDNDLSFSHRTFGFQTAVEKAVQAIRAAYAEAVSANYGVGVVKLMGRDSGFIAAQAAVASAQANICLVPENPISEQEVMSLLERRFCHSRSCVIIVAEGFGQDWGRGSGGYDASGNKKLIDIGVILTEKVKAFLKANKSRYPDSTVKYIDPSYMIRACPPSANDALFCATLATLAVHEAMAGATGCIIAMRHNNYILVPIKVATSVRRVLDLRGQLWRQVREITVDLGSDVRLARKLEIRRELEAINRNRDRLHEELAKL
# Chain of Androgen receptor (Homo sapiens) (P10275 whole entry, looked up): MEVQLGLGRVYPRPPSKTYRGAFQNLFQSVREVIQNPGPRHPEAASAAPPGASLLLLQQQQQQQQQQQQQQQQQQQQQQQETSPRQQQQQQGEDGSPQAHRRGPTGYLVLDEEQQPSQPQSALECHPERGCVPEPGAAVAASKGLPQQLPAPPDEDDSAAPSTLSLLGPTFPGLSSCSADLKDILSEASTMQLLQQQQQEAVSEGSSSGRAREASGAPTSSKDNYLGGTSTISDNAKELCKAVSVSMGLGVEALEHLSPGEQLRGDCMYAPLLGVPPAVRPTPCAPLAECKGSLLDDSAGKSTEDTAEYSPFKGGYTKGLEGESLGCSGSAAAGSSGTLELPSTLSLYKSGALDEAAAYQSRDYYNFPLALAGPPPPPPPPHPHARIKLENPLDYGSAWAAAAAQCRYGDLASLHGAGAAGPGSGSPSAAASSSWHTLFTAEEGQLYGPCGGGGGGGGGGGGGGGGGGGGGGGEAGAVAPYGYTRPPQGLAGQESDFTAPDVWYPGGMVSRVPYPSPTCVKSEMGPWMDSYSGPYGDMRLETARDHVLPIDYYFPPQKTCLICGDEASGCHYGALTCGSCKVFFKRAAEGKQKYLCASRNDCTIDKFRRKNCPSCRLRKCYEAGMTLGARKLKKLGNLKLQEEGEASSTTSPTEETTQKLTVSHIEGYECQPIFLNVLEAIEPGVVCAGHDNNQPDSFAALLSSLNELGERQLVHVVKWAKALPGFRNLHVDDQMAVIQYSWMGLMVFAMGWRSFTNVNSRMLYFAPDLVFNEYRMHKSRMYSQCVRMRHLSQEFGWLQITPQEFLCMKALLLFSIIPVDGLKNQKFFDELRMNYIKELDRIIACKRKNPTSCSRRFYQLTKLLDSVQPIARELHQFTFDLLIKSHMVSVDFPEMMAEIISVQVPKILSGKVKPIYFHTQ
# Chain of Estrogen receptor (Homo sapiens) (P03372 whole entry, looked up): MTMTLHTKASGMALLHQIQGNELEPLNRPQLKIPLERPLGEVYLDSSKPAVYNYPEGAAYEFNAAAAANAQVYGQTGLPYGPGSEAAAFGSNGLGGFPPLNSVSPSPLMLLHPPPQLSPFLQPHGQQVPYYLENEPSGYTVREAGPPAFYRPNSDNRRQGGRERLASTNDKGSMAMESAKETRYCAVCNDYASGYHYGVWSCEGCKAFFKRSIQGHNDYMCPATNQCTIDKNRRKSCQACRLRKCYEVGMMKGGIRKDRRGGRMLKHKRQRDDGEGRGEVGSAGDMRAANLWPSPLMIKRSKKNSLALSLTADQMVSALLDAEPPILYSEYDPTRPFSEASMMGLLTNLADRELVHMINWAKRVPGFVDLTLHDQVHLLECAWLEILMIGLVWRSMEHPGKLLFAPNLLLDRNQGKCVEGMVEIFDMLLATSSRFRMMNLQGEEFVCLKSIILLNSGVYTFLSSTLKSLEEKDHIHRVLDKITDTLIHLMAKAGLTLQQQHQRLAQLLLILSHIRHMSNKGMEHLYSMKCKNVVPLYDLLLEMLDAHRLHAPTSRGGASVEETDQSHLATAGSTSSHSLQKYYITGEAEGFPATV
# Chain of Thyrotropin-releasing hormone receptor (Homo sapiens) (P34981 whole entry, looked up): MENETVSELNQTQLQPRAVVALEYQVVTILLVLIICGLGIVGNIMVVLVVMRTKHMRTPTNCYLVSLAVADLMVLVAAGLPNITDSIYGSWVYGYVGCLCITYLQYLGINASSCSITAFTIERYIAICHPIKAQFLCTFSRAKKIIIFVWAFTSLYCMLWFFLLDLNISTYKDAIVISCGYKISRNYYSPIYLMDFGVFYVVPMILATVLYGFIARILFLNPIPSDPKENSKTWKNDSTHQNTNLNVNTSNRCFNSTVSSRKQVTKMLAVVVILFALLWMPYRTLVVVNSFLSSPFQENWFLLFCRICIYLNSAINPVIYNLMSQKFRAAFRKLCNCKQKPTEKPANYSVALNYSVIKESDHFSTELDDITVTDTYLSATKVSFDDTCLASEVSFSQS
smiles,measurement,setting,value
Cc1ccnc(NS(=O)(=O)c2ccc(N)cc2)n1,outcome,[1],inactive
same,Potency,[2],inactive
CC(=O)c1ccc2c(c1)N(CCCN1CCC(CCO)CC1)c1ccccc1S2,outcome,[1],inactive
same,Potency,[2],inactive
Nc1ccc(C(=O)O)cc1,outcome,[1],inactive
same,Potency,[2],inactive
same,Potency,[3],inactive
same,outcome,[4],inactive
CCCCCC=CCC=CCCCCCCCC(=O)OCC,outcome,[1],inactive
same,Potency,[2],inactive
CCN(CC)C(=O)N1CCN(C)CC1,outcome,[1],inactive
same,Potency,[2],inactive
CCCCC1=NC2(CCCC2)C(=O)N1Cc1ccc(-c2ccccc2-c2nn[nH]n2)cc1,outcome,[1],inactive
same,Potency,[2],inactive
CN=C(NC#N)NCCSCc1csc(N=C(N)N)n1,outcome,[1],inactive
same,Potency,[2],inactive
CC(O)(P(=O)(O)O)P(=O)(O)O,outcome,[1],inactive
same,Potency,[2],inactive
CCCN1CCCC[C@H]1C(=O)Nc1c(C)cccc1C,outcome,[1],inactive
same,Potency,[2],inactive
CC(O)C(=O)O (stereo unspecified),outcome,[1],inactive
same,Potency,[2],inactive
same,Potency,[3],inactive
same,outcome,[4],inactive
O=c1ccc2ccccc2o1,outcome,[1],inactive
same,Potency,[2],inactive
same,Potency,[3],inactive
same,outcome,[4],inactive
CN(C)C(=S)SC(=S)N(C)C,outcome,[1],inactive
same,Potency,[2],inactive
NCCC(O)(P(=O)(O)O)P(=O)(O)O,outcome,[1],inactive
same,Potency,[2],inactive
CC(C)COC(=O)c1ccc(N)cc1,outcome,[1],inactive
same,Potency,[2],inactive
NC(CS)C(=O)O (stereo unspecified),outcome,[1],inactive
same,Potency,[2],inactive
CCCCOc1ccc(C(=O)CCN2CCCCC2)cc1,outcome,[1],inactive
same,Potency,[2],inactive
CCCCCCCCCCCCCCCC[N+](C)(C)CCN(Cc1ccc(OC)cc1)c1ncccn1,outcome,[1],inactive
same,Potency,[2],31.6 µM (active)
CC(=O)Oc1ccc(C(=C2CCCCC2)c2ccc(OC(C)=O)cc2)cc1,outcome,[1],inactive
same,Potency,[2],inactive
CN(C)CCCOc1nn(Cc2ccccc2)c2ccccc12,outcome,[1],inactive
same,Potency,[2],inactive
CCn1cc(C(=O)O)c(=O)c2cnc(N3CCCC3)nc21,outcome,[1],inactive
same,Potency,[2],inactive
C=CCc1ccc(O)c(OC)c1,outcome,[1],inactive
same,Potency,[2],inactive
same,Potency,[3],inactive
same,outcome,[4],inactive
CN1CCC[C@@H]1c1cccnc1,outcome,[1],inactive
same,Potency,[2],inactive
CCOC(=O)OC(C)OC1=C(C(=O)Nc2ccccn2)N(C)S(=O)(=O)c2ccccc21 (stereo unspecified),outcome,[1],inactive
same,Potency,[2],inactive
CC(=O)OCC(=O)NCCCOc1cccc(CN2CCCCC2)c1,outcome,[1],inactive
same,Potency,[2],inactive
CC(C)(C(=O)c1cccnc1)c1cccnc1,outcome,[1],inactive
same,Potency,[2],inactive
COC(=O)[C@@H]1CC2=CC(=O)CC[C@]2(C)[C@@]23O[C@@H]2C[C@@]2(C)[C@@H](CC[C@@]24CCC(=O)O4)[C@H]13,outcome,[1],inactive
same,Potency,[2],inactive
Clc1ccc2c(c1)CCc1cccnc1C2=C1CCNCC1,outcome,[1],inactive
same,Potency,[2],inactive
Cc1cc(O)c(C(C)C)cc1Cl,outcome,[1],inactive
same,Potency,[2],inactive
Oc1cc(O)c2c(c1)O[C@H](c1ccc(O)c(O)c1)[C@H](O)C2,Potency,[2],inactive
Oc1c(Cl)cc(Cl)cc1Sc1cc(Cl)cc(Cl)c1O,Potency,[2],35.5 µM (active) and 20 µM (active)
same,Potency,[3],39.8 µM [inconclusive] (active)
same,outcome,[4],inactive
COc1ccc(OC)c(C(O)CNC(=O)CN)c1 (stereo unspecified),Potency,[2],inactive
CC(C)(Oc1ccc(Cl)cc1)C(=O)O,Potency,[2],inactive
CN(C)/N=N/c1nc[nH]c1C(N)=O,outcome,[1],inactive
same,Potency,[2],inactive
same,outcome,[4],inactive
CC(=O)Oc1ccc(C(c2ccc(OC(C)=O)cc2)c2ccccn2)cc1,Potency,[2],inactive
COc1cccc2c1C(=O)c1c(O)c3c(c(O)c1C2=O)C[C@@](O)(C(=O)CO)C[C@@H]3O[C@H]1C[C@H](N)[C@H](O)[C@H](C)O1,Potency,[3],5.01 µM [inconclusive] (active) and 7.94 µM [inhibitor] (active)
same,outcome,[4],inactive
O=C(Nc1ccc(Cl)c(Cl)c1)C1CC1,Potency,[2],inactive
"Cc1c2oc3c(C)ccc(C(=O)N[C@@H]4C(=O)N[C@H](C(C)C)C(=O)N5CCC[C@H]5C(=O)N(C)CC(=O)N(C)[C@@H](C(C)C)C(=O)O[C@@H]4C)c3nc-2c(C(=O)N[C@@H]2C(=O)N[C@H](C(C)C)C(=O)N3CCC[C@H]3C(=O)N(C)CC(=O)N(C)[C@@H](C(C)C)C(=O)O[C@@H]2C)c(N)c1=O (I: T[dV]P[Sar][NMeV] / II: T[dV]P[Sar][NMeV]; ester I:1-I:C, II:1-II:C; linker I:N-II:N via Actinocin(9to1))",Potency,[3],35.5 nM [inconclusive] (active) and 35.5 nM [inhibitor] (active)
same,outcome,[4],inactive
O=C(O)CCCCC(=O)O,outcome,[1],inactive
same,Potency,[2],inactive
same,Potency,[3],inactive
same,outcome,[4],inactive
O=C(CCN1CCC(c2ccccc2)C1)c1ccc2c(c1)OCCO2 (stereo unspecified),Potency,[2],inactive
Cc1cc(N)c2cc(NC(=O)Nc3ccc4nc(C)cc(N)c4c3)ccc2n1,Potency,[2],10 µM (active)
C=C(CC)C(=O)c1ccc(OCC(=O)O)c(Cl)c1Cl,Potency,[2],inactive
same,Potency,[3],inactive
same,outcome,[4],inactive
CNCC[C@@H](Oc1ccccc1C)c1ccccc1,Potency,[2],inactive
CC(=O)O[C@]1(C(C)=O)CC[C@H]2[C@@H]3C[C@H](C)C4=CC(=O)CC[C@]4(C)[C@H]3CC[C@@]21C,Potency,[3],inactive
same,outcome,[4],inactive
Oc1c(I)cc(Cl)c2cccnc12,Potency,[2],inactive
COC1=CC(=O)C[C@@H](C)[C@]12Oc1c(Cl)c(OC)cc(OC)c1C2=O,outcome,[1],inactive
same,Potency,[2],inactive
same,outcome,[4],inactive
C/C=C/c1ccc(OC)cc1,Potency,[2],inactive
NC(=NCCCCCCN=C(N)/N=C(\N)Nc1ccc(Cl)cc1)/N=C(\N)Nc1ccc(Cl)cc1,Potency,[2],56.2 µM (active) and 50.1 µM (active)
CC(C)NC[C@@H](O)COc1cccc2ccccc12,activation,[5],1.94% (inactive)
same,outcome,[6],inactive
same,Potency,[2],inactive
CCC(C(=O)OCCN(CC)CC)c1ccccc1 (stereo unspecified),Potency,[2],inactive
O=C1OC(c2ccc(O)cc2)(c2ccc(O)cc2)c2ccccc21,activation,[7],-5.75% (inactive)
CC(C)(C)CC(C)(C)c1ccc(OCCOCC[N+](C)(C)Cc2ccccc2)cc1,Potency,[3],44.7 µM [inconclusive] (active)
same,outcome,[4],inactive
CCCC(=O)Nc1ccc(OCC(O)CNC(C)C)c(C(C)=O)c1 (stereo unspecified),Potency,[2],inactive
CCCCCCc1ccc(O)cc1O,outcome,[1],inactive
same,Potency,[2],44.7 µM (active)
same,activation,[7],-17.1% (inactive)
same,outcome,[8],inactive
Cc1cc(=O)n(-c2ccccc2)n1C,Potency,[3],inactive
same,outcome,[4],inactive
same,activation,[7],-8.07% (inactive)
same,outcome,[8],inactive
CCCCCCCCCCCCCCCC[N+](C)(C)CC,Potency,[2],17.8 µM (active)
N[C@H](Cc1c[nH]c2ccccc12)C(=O)O,Potency,[2],inactive
Nc1nc2ncc(CNc3ccc(C(=O)N[C@@H](CCC(=O)O)C(=O)O)cc3)nc2c(=O)[nH]1,Potency,[2],inactive
Nc1ccc(/C=C/c2ccc(N)cc2S(=O)(=O)O)c(S(=O)(=O)O)c1,Potency,[2],inactive
O=C(N/N=C/c1ccccc1O)c1ccncc1,Potency,[2],inactive
CCN1CCN(c2cc3c(cc2F)c(=O)c(C(=O)O)cn3C2CC2)CC1,Potency,[2],inactive
COc1cccc2c1C(=O)c1c(O)c3c(c(O)c1C2=O)C[C@@](O)(C(C)=O)C[C@@H]3O[C@H]1C[C@H](N)[C@H](O)[C@H](C)O1,Potency,[2],44.7 µM (active) and 39.8 µM (active)
CCCCC(CC)CN=C(N)NC(N)=NCCCCCCN=C(N)NC(N)=NCC(CC)CCCC (stereo unspecified),Potency,[2],22.4 µM (active)
CCN(CC)C(=O)/C(C#N)=C/c1cc(O)c(O)c([N+](=O)[O-])c1,Potency,[2],inactive
C[C@H]1C[C@H]2[C@@H]3CCC4=CC(=O)C=C[C@]4(C)[C@@]3(Cl)[C@@H](O)C[C@]2(C)[C@@]1(O)C(=O)CO,outcome,[1],inactive
same,Potency,[2],inactive
same,outcome,[4],inactive
CN(C)CCOc1ccccc1Cc1ccccc1,Potency,[2],inactive
